Assay results from PubChem BioAssay (NCATS).
Results filed as inconclusive are left out. A call without a number means that no potency is given here. The source made the active and inactive calls. Calls come from the whole dose curve; as a rule, active = well fitted curve in the direction sought with a large enough effect; inconclusive = small, poorly fitted or top-dose-only effect, or another doubt; inactive = no such curve, though single readings can be large; an effect the other way counts as inactive or inconclusive.

What was measured:
[1] = target: Aldehyde dehydrogenase, mitochondrial (Homo sapiens) (UniProt P05091); experiment: qHTS for Inhibitors of the Aldehyde Dehydrogenase Family (ALDH2) Primary screen (AID 2061308); note: nearly all actives have a fitted effect of over 55% in size
[2] = target: Retinaldehyde dehydrogenase 3 (Homo sapiens) (UniProt P47895); experiment: qHTS for Inhibitors of the Aldehyde Dehydrogenase Family (ALDH1A3) Primary screen (AID 2061315)

SMILES | Potency [1] | Potency [2]
O=C(O)c1ccc(O)c2ncccc12 | inactive | inactive
Cc1ccc(-c2ccc(=O)n(CCNC(C)c3ccco3)n2)cc1 (centres undefined) | inactive | inactive
Cc1ccc(OCCn2c(CCNC(=O)c3ccc4cc[nH]c4c3)nc3ccccc32)cc1 | inactive | inactive
Cc1ccc(-c2cc(C(=O)Nc3ccc(S(=O)(=O)Nc4ccc(C#N)cc4)cc3)c3ccccc3n2)cc1C | inactive | inactive
Cc1nc(C)c(-c2ccc3ncnc(N(C)Cc4sccc4C)c3c2)s1 | inactive | inactive
O=C(NCCc1ccc2c(c1)OCO2)c1cc2sccc2n1Cc1ccccc1 | inactive | inactive
NC(=O)C1CCN(c2ncc(-c3cccc(F)c3)s2)CC1 | inactive | inactive
Cc1nc(NC2CCCCC2)c2nc(-c3ccccc3)n(CCN3CCCCC3)c2n1 | inactive | inactive
Cc1ccc(-c2ccc(=O)n(CC(=O)NCCCN(C)C)n2)cc1 | inactive | inactive
N[C@H](Cc1ccccc1)C(=O)Nc1ccc(Cl)cc1C(=O)c1ccc[nH]1 | inactive | inactive
CC(C)(C)OC(=O)n1c2ccsc2c2cnn(Cc3ccccc3F)c(=O)c21 | inactive | inactive
Cc1cc(C)nc(NC(=S)N2CCN(c3ccc([N+](=O)[O-])cc3Cl)CC2)c1 | inactive | inactive
CN(C)CCCCC(=O)Nc1ccc(NC(=S)NC(=O)c2ccc(C(C)(C)C)cc2)cc1 | inactive | inactive
COc1ccc(-c2csc3ncnc(Sc4nnnn4C)c23)cc1 | inactive | inactive
C=C1C(=O)OC2CC3(C)C(O)C(=O)C=C(C)C3CC12 (centres undefined) | inactive | inactive
O=C(Nc1ccc(-c2nc3ccccc3[nH]2)cc1)c1ccc(C(F)(F)F)cc1 | inactive | inactive
COc1ccccc1C(=O)OCC#CCSc1nnc(-c2cccc3ccccc23)o1 | inactive | inactive
O=C(CCc1ccccc1)Nc1ccc(S(=O)(=O)Nc2nccs2)cc1 | inactive | inactive
COc1cccc(C2c3c(ncn(-c4ccc(C)cc4)c3=N)Oc3ccc4ccccc4c32)c1 (centres undefined) | inactive | inactive
CC1=C(C(=O)Nc2ccccc2)C(c2ccccc2Cl)N=C(Nc2nc3ccccc3o2)N1 (centres undefined) | inactive | inactive
Cc1ccc(C)c(SC2CS(=O)(=O)c3ccccc32)c1 (centres undefined) | inactive | inactive

SMILES | Potency [1] | Potency [2]
COc1ccc(C2=Nn3c(nnc3-c3cccc(OC)c3OC)SC2)cc1OC | inactive | inactive
Fc1ccc(-c2nc(-c3c(F)cccc3F)[nH]c2-c2ccncc2)cc1 | inactive | inactive
C=C1C(=O)O[C@@H]2/C=C(\CO)CC/C=C(/C=O)C[C@@H](O)[C@@H]12 | inactive | inactive
NC(=O)c1c(NC(=O)c2ccncn2)sc2c1CCCC2 | inactive | inactive
Cc1sc(C)c2c1C(=O)NS2(=O)=O | inactive | inactive
CC(C)=CCCC1(C)C2CCC1(C)C(O)C2 (centres undefined) | inactive | inactive
CC/C(=C(\c1ccc(O)cc1)c1ccc(OCCNC)cc1)c1ccccc1 | inactive | inactive
Fc1cc(Nc2nc(-c3ccncc3)nc3ccccc23)ccc1-c1cn[nH]c1 | inactive | inactive
COc1ccc(N2C(=O)c3ccccc3C2=O)cc1 | inactive | inactive
Cc1ccc(NC(=O)Nc2nnc(-c3ccncc3)s2)cc1C | inactive | inactive
Cn1nnnc1Sc1ncnc2scc(-c3ccccc3Cl)c12 | inactive | inactive
Cc1ccc(N2C(=O)c3ccccc3C2=O)c(C)c1 | inactive | inactive
O=S(=O)(c1ccc2c(c1)OCCO2)N1C[C@@H]2C[C@H]1CN2S(=O)(=O)c1c(F)cccc1F | inactive | inactive
Cc1cnc(-c2ccccc2C(C)C)nc1NCc1ccc(C(N)=O)cc1 | inactive | inactive
C[C@@H]1CN(S(=O)(=O)c2ccc3c(c2)OCCO3)CCN1S(=O)(=O)c1c(F)cccc1F | inactive | inactive
COc1cc(OC)cc(-c2csc(N3CCC(C(N)=O)CC3)n2)c1 | inactive | inactive
O=[S+]([O-])(Nc1ccc(N2CCNCC2)cc1)c1ccc(NCc2ccc(Br)cc2O)cc1 | inactive | inactive
CCCN(Cc1cccs1)c1ncnc2ccc(-c3ccc4c(c3)OCO4)cc12 | inactive | inactive
O=C(CNC(=O)C1CCCCC1)OC(C(=O)c1ccccc1)c1ccccc1 (centres undefined) | inactive | inactive
CCOc1ccc(CCNC(=O)c2cc3sccc3n2C)cc1OCC | inactive | inactive
COc1ccc(C2c3c(nc(CCCc4ccccc4)[nH]c3=O)Oc3ccc4ccccc4c32)cc1OC (centres undefined) | inactive | inactive
